{"source": "the supplement of paper PMC9588786", "note": "Structures can show the parent of a compound that is named as a salt. ± gives the standard deviation of the averaged measurements.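 Further: viability read as CCK-8 absorbance at 450 nm in cells co-exposed to the GPX4 inhibitor RSL3, relative to a 0.01% DMSO vehicle control.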"}
{"system": "HT-1080", "test": "relative cell viability with RSL3 co-treatment (fraction of control); higher = stronger protection from RSL3-induced ferroptosis (higher viability)", "conditions": "10 µM"}
{"molecule": "O=C1c2ccc(Nc3ccc(F)cc3F)cc2CCc2ccc(OC[C@H](O)CO)cc21", "note": "[Skepinone-L]", "relative cell viability": "0.513 ± 0.12"}
{"molecule": "Oc1c2ccccc2c2c3c(cccc13)N=N2", "relative cell viability": "0.71 ± 0.036"}
{"molecule": "Oc1cccc(-c2nc(N3CCOCC3)c3oc4ncccc4c3n2)c1", "relative cell viability": "0.75 ± 0.044"}
{"molecule": "O=C1NC(=O)/C(=C/c2ccc(-c3ccc(F)cc3O)o2)S1", "relative cell viability": "0.75 ± 0.052"}
{"molecule": "NC[C@@](O)(c1ccc(Cl)cc1)c1ccc(-c2cn[nH]c2)cc1", "relative cell viability": "0.687 ± 0.22"}
{"molecule": "COCC(=O)NC/C=C/c1ccc2ncnc(Nc3ccc(Oc4ccc(C)nc4)c(C)c3)c2c1", "relative cell viability": "0.647 ± 0.095"}
{"molecule": "COc1cc2ncnc(Oc3cccc(NC(=O)Nc4cc(C(C)(C)C(F)(F)F)on4)c3)c2cc1OC", "relative cell viability": "0.68 ± 0.17"}
{"molecule": "COc1ccccc1-c1cc(Nc2cccc(CS(N)(=O)=O)c2)ncn1", "relative cell viability": "0.613 ± 0.095"}
{"molecule": "O=C(NC(NC(=S)Nc1ccc(F)c([N+](=O)[O-])c1)C(Cl)(Cl)Cl)C(c1ccccc1)c1ccccc1", "note": "(centres undefined)", "relative cell viability": "0.62 ± 0.095"}
{"molecule": "CCc1cncnc1N1CCN(Cc2nc3ccc(C(F)(F)F)cc3[nH]2)CC1", "relative cell viability": "0.653 ± 0.083"}
{"molecule": "CN1CCC(COc2cnc(-c3cccc(Cn4nc(-c5cccc(C#N)c5)ccc4=O)c3)nc2)CC1", "relative cell viability": "0.633 ± 0.067"}
{"molecule": "O=c1cc(N2CCOCC2)oc2c(-c3ccccc3)cccc12", "relative cell viability": "0.76 ± 0.16"}
{"molecule": "CN(C)C/C=C/C(=O)Nc1cc2c(Nc3ccc(F)c(Cl)c3)ncnc2cc1O[C@H]1CCOC1", "note": "[Afatinib (BIBW2992)]", "relative cell viability": "0.72 ± 0.061"}
{"molecule": "O=C(NOCC1CC1)c1ccc(F)c(F)c1Nc1ccc(I)cc1Cl", "relative cell viability": "0.693 ± 0.2"}
{"molecule": "CN1CCN(c2ccc3nc(-c4c(N)c5c(F)cccc5[nH]c4=O)[nH]c3c2)CC1", "note": "[Dovitinib (TKI-258) Dilactic Acid]", "relative cell viability": "0.563 ± 0.25"}
{"molecule": "COc1ccc(COc2cc3oc(=O)c4cc(C(C)O)ccc4c3cc2OC)cc1", "note": "(centres undefined) [Palomid 529 (P529)]", "relative cell viability": "0.537 ± 0.2"}
{"molecule": "Cc1cc(Nc2nc(N[C@@H](C)c3ncc(F)cn3)ncc2Cl)[nH]n1", "relative cell viability": "0.597 ± 0.12"}
{"molecule": "CO[C@H]1C[C@@H]2CC[C@@H](C)[C@@](O)(O2)C(=O)C(=O)N2CCCC[C@H]2C(=O)O[C@H]([C@H](C)C[C@@H]2CC[C@@H](OC(=O)C(C)(CO)CO)[C@H](OC)C2)CC(=O)[C@H](C)/C=C(\\C)[C@@H](O)[C@@H](OC)C(=O)[C@H](C)C[C@H](C)/C=C/C=C/C=C/1C", "relative cell viability": "0.367 ± 0.11"}
{"molecule": "COc1cc2ncnc(Nc3cccc(Cl)c3)c2cc1OC", "note": "[AG-1478 (Tyrphostin AG-1478)]", "relative cell viability": "0.68 ± 0.2"}
{"molecule": "N#CCNC(=O)c1ccc(-c2ccnc(Nc3ccc(N4CCOCC4)cc3)n2)cc1", "note": "[Momelotinib (CYT387)]", "relative cell viability": "0.4 ± 0.075"}
{"molecule": "CCCS(=O)(=O)Nc1ccc(F)c(C(=O)c2c[nH]c3ncc(Cl)cc23)c1F", "relative cell viability": "0.64 ± 0.036"}
{"molecule": "CC(=O)Nc1cccc(-n2c(=O)n(C3CC3)c(=O)c3c(Nc4ccc(I)cc4F)n(C)c(=O)c(C)c32)c1", "relative cell viability": "0.78 ± 0.052"}
{"molecule": "CNC(=O)CN1CCC(Oc2cc3c(Nc4cccc(Cl)c4F)ncnc3cc2OC)CC1", "note": "[Sapitinib (AZD8931)]", "relative cell viability": "0.56 ± 0.095"}
{"molecule": "CNS(=O)(=O)C[C@H]1CC[C@H](N(C)c2[nH]cnc3nccc2-3)CC1", "note": "[Oclacitinib]", "relative cell viability": "0.927 ± 0.075"}
{"molecule": "N#Cc1c(Oc2ccc(F)c(NC(=O)Cc3cccc(C(F)(F)F)c3)c2)ccc2nc(NC(=O)C3CC3)sc12", "relative cell viability": "0.797 ± 0.032"}
{"molecule": "Cc1ccc(C(=O)Nc2ccc(CN3CCN(C)CC3)c(C(F)(F)F)c2)cc1C#Cc1cnc2[nH]ncc2c1", "note": "[GZD824 Dimesylate]", "relative cell viability": "0.553 ± 0.031"}
{"molecule": "CC[C@@H]1C(=O)N(C)c2cnc(Nc3ccc(C(=O)N[C@H]4CC[C@H](N5CCN(CC6CC6)CC5)CC4)cc3OC)nc2N1C(C)C", "note": "[Volasertib (BI 6727)]", "relative cell viability": "0.397 ± 0.15"}
{"molecule": "CCS(=O)(=O)Nc1ccc2c(c1)/C(=C(/Nc1ccc(CN3CCCCC3)cc1)c1ccccc1)C(=O)N2", "note": "[Hesperadin]", "relative cell viability": "0.293 ± 0.12"}
{"molecule": "Cn1c(=O)c(F)c(Nc2ccc(I)cc2F)c2c(=O)n(C[C@@H](O)CO)cnc21", "relative cell viability": "0.71 ± 0.017"}
{"molecule": "CCn1c(-c2nonc2N)nc2c(C#CC(C)(C)O)ncc(OC[C@H]3CCCNC3)c21", "relative cell viability": "0.563 ± 0.18"}
{"molecule": "O=C(O)CCC(=O)Nc1ccc(Br)cn1", "note": "[Bikinin]", "relative cell viability": "0.723 ± 0.14"}
{"molecule": "CC(C)[C@H](CO)Nc1nc(Nc2cccc(Cl)c2)c2ncn(C(C)C)c2n1", "note": "[Purvalanol A]", "relative cell viability": "0.65 ± 0.09"}
{"molecule": "O=C1NC(=O)C(c2ccccc2[N+](=O)[O-])=C1Nc1ccc(O)c(Cl)c1", "relative cell viability": "0.847 ± 0.031"}
{"molecule": "CC[C@@](C)(Nc1ccnc(-c2c[nH]c3ncccc23)n1)C(=O)NCC(F)(F)F", "note": "[Decernotinib (VX-509)]", "relative cell viability": "0.823 ± 0.042"}
{"molecule": "Cc1c(Cn2c(C)nc3c(C(=O)O)cc(N4CCOCC4)cc32)cccc1C(F)(F)F", "relative cell viability": "0.823 ± 0.045"}
{"molecule": "CNC(=O)c1cc(Oc2ccc(NC(=O)Nc3ccc(Cl)c(C(F)(F)F)c3)cc2)ccn1", "note": "[Sorafenib Tosylate]", "relative cell viability": "0.317 ± 0.04"}
{"molecule": "CC(C)(C)c1cc(/C=C(\\C#N)C(N)=S)cc(C(C)(C)C)c1O", "note": "[Tyrphostin AG 879]", "relative cell viability": "0.69 ± 0.017"}
{"molecule": "COc1cc(Nc2c(C#N)cnc3cc(OCCCN4CCN(C)CC4)c(OC)cc23)c(Cl)cc1Cl", "note": "[Bosutinib (SKI-606)]", "relative cell viability": "0.867 ± 0.035"}
{"molecule": "CCN1CCN(Cc2ccc(Nc3ncc(F)c(-c4cc(F)c5nc(C)n(C(C)C)c5c4)n3)nc2)CC1", "relative cell viability": "0.42 ± 0.026"}
